Hits are enriched below; roughly 1.5% of the tested compounds scored in any of these assays.
GLD-1 RNA inh: GLD-1/TGE RNA complex disruptors, primary screen, biochemical, fluorescence polarization. purified GLD-1 + fluorescein TGE RNA. inhibition, % at 5.96 µM. 0.44% of 320,000 active;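 active = percent inhibition above a per-plate cutoff, the plate mean of test compounds plus 3 SD, cut at about 30% in these data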;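 note: 0% = DMSO wells with GLD-1 and probe and 100% = wells lacking GLD-1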
MCL1-BIM inh: inhibitors of MCL1 binding to BIM-BH3, primary screen, biochemical, fluorescence polarization; GST-MCL1 / FITC-Bim-BH3 fluorescence polarization; inhibition, % at 10.9 µM; 0.68% of 320,000 active;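 active = inhibition above the mean inhibition of all tested compounds plus 3 SD, set per campaign, cut at about 40% in these data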;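 note: 0% = DMSO wells and 100% = unlabeled Bim-BH3 peptide control; higher means more loss of mP so more displacement of Bim peptide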
eLon inh: inhibitors of E. coli Lon protease, primary screen, biochemical, fluorescence polarization; P0A9M0; AID 602123, 2011; 0.42% of 360,000 active; inhibition, % at 7.94 µM; purified E. coli Lon protease; in the data active = inhibition above about 13%, passing the limit was not always enough;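 note: 0% = enzyme with probe and DMSO and 100% = no enzyme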
Target sequence (P0A9M0 whole entry, looked up): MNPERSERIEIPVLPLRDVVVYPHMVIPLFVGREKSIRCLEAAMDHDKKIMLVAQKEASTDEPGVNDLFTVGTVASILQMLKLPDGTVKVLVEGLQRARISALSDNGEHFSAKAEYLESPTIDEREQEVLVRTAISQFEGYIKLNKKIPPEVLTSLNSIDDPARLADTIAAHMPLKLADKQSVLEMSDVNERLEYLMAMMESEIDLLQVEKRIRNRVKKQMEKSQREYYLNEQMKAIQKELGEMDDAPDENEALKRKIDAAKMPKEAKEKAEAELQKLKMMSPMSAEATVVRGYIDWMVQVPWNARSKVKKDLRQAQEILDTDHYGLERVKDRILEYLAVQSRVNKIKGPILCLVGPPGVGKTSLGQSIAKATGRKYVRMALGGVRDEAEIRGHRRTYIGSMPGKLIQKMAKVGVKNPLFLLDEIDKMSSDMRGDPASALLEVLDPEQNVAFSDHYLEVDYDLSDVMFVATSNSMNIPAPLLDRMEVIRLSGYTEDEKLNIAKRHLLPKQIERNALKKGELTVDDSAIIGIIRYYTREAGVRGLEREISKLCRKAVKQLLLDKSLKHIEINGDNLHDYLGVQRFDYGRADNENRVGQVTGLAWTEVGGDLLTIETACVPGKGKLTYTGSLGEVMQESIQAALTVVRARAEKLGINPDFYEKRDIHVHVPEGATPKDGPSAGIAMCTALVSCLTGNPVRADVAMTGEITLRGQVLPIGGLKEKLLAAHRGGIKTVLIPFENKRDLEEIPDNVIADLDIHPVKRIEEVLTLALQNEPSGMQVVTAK
MEX-5 binding: MEX-5 zinc finger RNA-binding disruptors – biochemical, C. elegans, fluorescence polarization, MLPCN library, primary screen | MEX-5/FITC-TCR2 RNA binding; hits give low values | activity score (negative = inhibition of binding), % at 10 µM | 0.38% of 300,000 active | AID 1832, 2009;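 active = inhibition past about -25% in most replicates, and total fluorescence under double the plate's negative control median, limit read from the data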;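 note: 0% = DMSO and -100% = 5 µM competing unlabeled TCR2 RNA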
Bcl-xL primary: inhibitors of human Bcl-xL, primary screen, biochemical, fluorescence polarization, HTS. Bcl-2-like protein 1 (Homo sapiens), Q07817. GST-Bcl-xL / FITC-Bim BH3 peptide fluorescence polarization. inhibition, % at 10.9 µM. 0.7% of 320,000 active. AID 2129, 2009;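 active = inhibition above the mean of all tested compounds plus 3 SD, cutoff set per campaign, cut at about 30% in these data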;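 note: 0% = DMSO wells and 100% = unlabeled Bim-BH3 peptide competitor; inhibitors lower millipolarization by displacing the labeled peptide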
EBV gp42 inh: Epstein-Barr virus gp42 inhibitors, primary screen, biochemical, uHTS, fluorescence polarization; Glycoprotein 42 (Epstein-Barr virus (strain AG876)), Q1HVG2; Fluorescence polarization binding assay, mP read-out; inhibition, % (tested at 21.74 µM); 0.42% of 220,000 active; AID 1085, 2008; in the data active = inhibition above about 50%
* marks the source's active call; other numbers are inactive results; u = inconclusive; x = no result given.

SMILES	GLD-1 RNA inh	MCL1-BIM inh	eLon inh	MEX-5 binding	Bcl-xL primary	EBV gp42 inh
CCN(C(=O)CN(C1=NC2CS(=O)(=O)CC2S1)c1ccc(OC)cc1)c1cccc(C)c1 (stereo unspecified)	x	x	7	x	x	x
Cc1n[nH]c(C)c1Sc1ccccc1N=Cc1cc(Cl)cc([N+](=O)[O-])c1O	-1	4	5	-51*	5	6
CC(=O)OCC1OC(n2c(-c3ccc(Cl)cc3)ccc(C#N)c2=S)C(OC(C)=O)C(OC(C)=O)C1OC(C)=O (stereo unspecified)	x	x	-17	x	x	x
Cc1cccc(S(=O)(=O)c2c(N)n(Cc3ccco3)c3nc4ccccc4nc23)c1	69*	17	-46	0	37*	4
CN(CC(=O)Nc1ccccc1Cl)C(=O)CCc1nc2ccccc2c(=O)[nH]1	25	31	-14	-11	31*	x
CC(NC(=O)Nc1ccc(O)cc1)(C(F)(F)F)C(F)(F)F	21	17	5	-4	23	-6
N#C/C(=C\c1ccccc1[N+](=O)[O-])C(=O)Nc1ccc(S(N)(=O)=O)cc1	29	29	8	-6	33*	43
CCN1C=C(Cc2ccccc2C)C2=C(C1)C(c1ccccc1C)C(C#N)=C(N)O2 (stereo unspecified)	25	12	-16	5	11	13
COc1cccc(C(=O)NCC(=O)NNc2ncnc(N)c2[N+](=O)[O-])c1	6	-3	-10	-32*	-2	-6
O=C1C=C(O)c2c(O)cccc2C1=O	2	16	x	x	9	-15
CCN(CC)C(=O)CC(c1cc(OC)c(OC)c(OC)c1)c1c(OC)cc(OC)c2c(-c3ccccc3)cc(=O)oc12 (stereo unspecified)	-9	37	-11	1	6	99*
CC(=O)N1c2ccc3ccccc3c2C2C=CCC2C1c1ccc(Br)cc1 (stereo unspecified)	41*	32	x	x	37*	30
CCOc1ccc(Cl)cc1-c1cc(C(=O)Nc2cc(OC)c(OC)c(OC)c2)[nH]n1	x	x	-4	x	x	x
CCC(=O)Nc1nc(NCc2ccccc2OC)n(-c2ccccc2)n1	-5	4	1	-2	3	x
Cc1nc2ccc(S(=O)(=O)NCC(=O)NCCN3CCCCCC3)cc2s1	-7	42*	0	0	41*	-2
CCCCCCN(C(=O)CCCCCN1C(=O)NC(c2ccc(Cl)cc2)C(C(=O)OCc2ccccc2)=C1C)C(C(=O)NCCCC)c1ccc(OCC(=O)OC)c(C(=O)OC)c1 (stereo unspecified)	x	x	x	x	x	2
O=c1[nH][nH]c2c(N=Cc3ccccc3O)ccc(F)c12	x	x	25*	x	x	12
O=C(NCc1ccco1)c1cccc2c1C(=O)c1ccc(N3CCC(Cc4ccccc4)CC3)cc1S2(=O)=O	91*	x	-149	x	x	x
CCOc1ccc(S(=O)(=O)Nc2cccc(C(=O)N(C)Cc3cccc(OC)c3OC)c2)cc1	7	6	0	-1	3	x
CC1CCN(C(=O)c2ccc3c(c2)NC(=O)/C(=C/c2ccccc2)S3)CC1	-1	4	3	3	3	x
O=C1Nc2cc(Cl)cnc2N2CCCC12 (stereo unspecified)	10	43*	9	-37*	36*	72*
N=c1c(S(=O)(=O)c2ccccc2)cc2c(=O)n3ccccc3nc2n1Cc1cccnc1	-4	-3	1	-42*	7	x
CCOC(=O)C1=C(O)/C(=C/c2cn(CC(=O)N3CCCC3)c3ccccc23)SC1=Nc1ccccc1	x	x	-14	-47*	x	-7
c1ccc(C(c2nnnn2C2CCCCC2)N2CCc3ccccc3C2)nc1 (stereo unspecified)	25	29	-1	0	30*	-5
O=C(C1=NN(c2ccccc2)C2C(=O)N(c3ccccc3)C(=O)C12)c1ccccc1 (stereo unspecified)	-10	1	-31	-37*	11	59*
SMILES	GLD-1 RNA inh	MCL1-BIM inh	eLon inh	MEX-5 binding	Bcl-xL primary	EBV gp42 inh
C=CCn1c(O)c(N=Nc2ccccc2C)c2ccccc21	6	4	x	-6	6	68*
O=C(O)c1ccc2c(c1)C1C=CCC1C(c1cc3c(cc1Br)OCO3)N2 (stereo unspecified)	0	2	1	-3	9	8
Fc1ccc(C(c2nnnn2CCc2ccccc2)N2CCCc3ccccc32)cc1 (stereo unspecified)	1	4	2	-1	4	-6
COC(=O)C1=C(O)/C(=C\c2cc(C)n(-c3ccccc3F)c2C)N=C1C	28	29	1	-7	29	13
CC1OC(Oc2c(-c3cc(O)c(O)c(O)c3)oc3cc(O)cc(O)c3c2=O)C(O)C(O)C1O (stereo unspecified)	x	x	-3	-48*	x	0
O=c1[nH]c2ccccc2nc1Cc1ccccc1	4	-1	1	0	7	-19
CC(C)N(CC(O)COc1ccc(CC(N)=O)cc1)CC(O)COc1ccc(CC(N)=O)cc1 (stereo unspecified)	0	0	-4	0	7	x
Cc1cccn2c(CN[C@H]3CCCCNC3=O)c(C(=O)N3CCOCC3)nc12	0	2	-5	-1	1	10
Fc1cccc(/C=N/Nc2ncnc3nc[nH]c23)c1	8	8	-5	1	3	21
CC1=C(C(=O)Nc2ccccc2)C(c2ccco2)n2ncnc2N1 (stereo unspecified)	7	4	-2	1	1	-12
CCOC(=O)N1CC=C2C(C#N)=C(N)C(C#N)(C#N)[C@H](c3ccsc3)[C@H]2C1	27	39	2	u	41*	-14
CC1(NC(=O)Nc2cc([N+](=O)[O-])ccc2O)CCS(=O)(=O)C1 (stereo unspecified)	-3	-7	-8	x	-6	x
Cc1ccc(N2C(=O)C3C(C(=O)c4ccccc4)=NN(c4ccccc4)C3C2=O)cc1 (stereo unspecified)	-11	-4	1	u	1	53*
COc1cc(C(=O)NCC(c2ccco2)N2CCCC2)ccc1OCc1ccc(Cl)cc1Cl (stereo unspecified)	x	x	1	x	x	x
O=Cc1cnc(N2CCCCC2)s1	3	3	-10	1	4	112*
CC1CCCCC1NC(=O)Cn1cnc2sccc2c1=O (stereo unspecified)	x	x	-14	x	x	x
COc1ccc(CNC(=O)CCCC(=O)Nc2cccc(Br)c2)cc1	4	2	-12	-4	2	x
N=C1/C(=C/c2ccc(-c3cccc(C(=O)O)c3)o2)C(=O)N=C2SC=C(c3ccccc3)N12	-3	28	-42	0	12	67*
O=C(NC1CCCc2c1cnn2-c1ccc(F)cc1F)c1ccccn1 (stereo unspecified)	-5	-4	-12	0	31*	-9
O=C(c1ccccc1)c1ccc2c(c1)OCCCO2	3	9	4	0	3	68*
C[C@@H]1CCCCO[C@H](CN(C)Cc2ccc(C(F)(F)F)cc2)[C@@H](C)CN([C@H](C)CO)C(=O)c2cc(NS(=O)(=O)c3cn(C)cn3)ccc2O1	x	x	-1	x	x	x
CC1=CC(C)(C)Nc2ccc(OC(=O)CN3C(=O)c4cccc5cccc(c45)C3=O)cc21	28	36	10	-1	36*	-10
